Screens (PubChem BioAssay)
TDP1 inh: blocks human tyrosyl-DNA phosphodiesterase 1 | recombinant TDP1, AlphaScreen DNA substrate cleavage | Q9NUW8 | Potency, µM (top dose mostly 130 µM), inactives show at the highest dose activity change, negative = inhibition, most hits filed as inhibitors | 350,000 compounds, 0.28% hits | AID 485290; also: potency is read from the fitted curve at half-maximal effect; % is scaled to controls: 0 for no effect and ±100 for the full control effect; nearly all actives have a fitted effect of over 40% in size
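Tdp1 1 nM final; 15 min RT w/ cpd; substrate 15 nM, 5 min; beads 10 ug/ml, 10 min; AlphaScreen read. Neg ctrl: no enzyme.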
BAZ2B block: inhibitors of human BAZ2B bromodomain; Q9UIF8; AlphaScreen BAZ2B-H3K14Ac peptide displacement; Potency, µM (doses to about 114 µM), without a hit: at the top dose activity change, negative = inhibition, actives largely listed as inhibitors; 360,000 compounds, 4.4% hits; also: potency is read from the fitted curve at half-maximal effect; % is scaled to controls: 0 for no effect and ±100 for the full control effect; nearly all actives have a fitted effect of over 60% in size
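AlphaScreen luminescence quantifies BAZ2B engagement of H3K14Ac peptide; the protein and biotinylated peptide are both at 50 nM final, buffer PBS pH 7.4 with 0.01% Tween-20, all steps at room temperature.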
Six1-Eya2 blk: inhibitors of human Six1/Eya2 interaction | Q15475+O00167 | AlphaScreen GST-Six1/His-Eya2 binding, biochemical; stronger effect = lower value | activity change, % (test concentration not listed) | 360,000 compounds, 0.56% hits | AID 651725; in the data active = activity change below about -65%; inconclusive = mostly about -30% to -63%; also: % is scaled to controls: 0 for no effect and ±100 for the full control effect
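Compounds are tested against tagged Six1 and Eya2 proteins bridged by glutathione donor and nickel acceptor beads; after a one-hour incubation at 37 °C without light, AlphaScreen emission is recorded.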
CtBP-E1A blk: inhibitors of CtBP/E1A interaction | AlphaScreen GST-E1A/His-CtBP binding, 1536-well; stronger effect = lower value | activity change, % (no concentration beside the values) | 340,000 compounds, 0.49% hits | AID 651724; in the data active = activity change below about -65%; inconclusive = mostly about -30% to -63%; also: % is scaled to controls: 0 for no effect and ±100 for the full control effect
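AlphaScreen with 125 nM GST-E1A and 125 nM His-CtBP (5X stocks) in Tris pH 8.0, 300 mM NaCl, BSA, Tween 20, TCEP. Compounds preincubated 2 h at 37 deg C, then glutathione donor/nickel acceptor beads added for 1 h at 37 deg C in dark.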
JMJD2A Tudor inh: JMJD2A Tudor domain (human) inhibition; O75164; AID 504339; AlphaScreen JMJD2A-Tudor / H3K4me3 peptide binding; 390,000 compounds, 4.4% hits; Potency, µM (highest dose often 114 µM), inactives show at the top dose activity change, negative = inhibition, actives largely listed as inhibitors; also: potency is read from the fitted curve at half-maximal effect; % is scaled to controls: 0 for no effect and ±100 for the full control effect; nearly all actives have a fitted effect of over 50% in size
HP1b binding inh: inhibitors of HP1-beta chromodomain binding to methylated histone tails. 390,000 compounds, 0.56% hits. AlphaScreen HP1-beta / biotin-H3K9me3 peptide binding. P83916. Potency, µM (series often up to 114 µM), without a hit: top-dose activity change, negative = inhibition, actives largely listed as inhibitors. AID 540317; also: potency is read from the fitted curve at half-maximal effect; nearly all actives have a fitted effect of over 70% in size
Target sequence (P83916 whole entry, looked up): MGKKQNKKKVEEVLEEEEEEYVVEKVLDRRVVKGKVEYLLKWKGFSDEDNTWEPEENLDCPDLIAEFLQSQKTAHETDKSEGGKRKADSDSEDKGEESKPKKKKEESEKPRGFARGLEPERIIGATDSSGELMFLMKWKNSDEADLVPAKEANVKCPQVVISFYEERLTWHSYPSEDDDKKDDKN
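AlphaScreen: HP1-beta (50 nM) preformed 30 min with biotin-H3(1-18)K9me3 peptide (50 nM) in PBS pH 7.4, 0.01% Tween-20. Compound added for 30 min at RT, then streptavidin donor/nickel chelate acceptor beads (10 ug/mL) for 30 min.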
Active calls of the source: *; ? = inconclusive; · = no result given; [ ] = another dose, or the depositor's remark. This is a sample that favours compounds with a hit; in the whole collection about 5.3% have one here. Unless noted, calls follow the shape of the dose curve; as a rule, active = well fitted inhibition curve with a large enough effect; inconclusive = small, poorly fitted or top-dose-only effect; inactive = no such curve, though single readings can be large or run the other way.

SMILES	TDP1 inh	BAZ2B block	Six1-Eya2 blk	CtBP-E1A blk	JMJD2A Tudor inh	HP1b binding inh
Cc1cnc(CNc2ncnc3ccc(-c4cccc(C#N)c4)cc23)cn1	8%[56.1 µM]	·	·	·	·	·
CC(C)c1ccc(C(=O)NCCCN(C)C)cc1	4%	8%	11	-12	-5%	8%
O=c1[nH]nc(CNc2cccc(C(F)(F)F)c2)c2ccccc12	1%	-4%	0	·	6%	25%
O=C(O)CCC/C=C\C/C=C\C=C\[C@@H](O)C/C=C\CCCCCO	5%	·	·	·	·	·
O=C(NCCO)Nc1ccc2nc(-c3ccco3)c(-c3ccco3)nc2c1	3%	3.2µM*	·	·	·	·
COC(=O)/C=C1\N/C(=N\c2nc(C)cc(C)n2)N(c2ccc(Cl)cc2)C1=O	0%	-8%	0	1	20µM*	8%
CCOC(=O)c1c(C)[nH]c(N=Nc2ccccc2C)c1C	11%	32µM*	?	?	25µM*	-35%
O=C(CNS(=O)(=O)c1ccc([N+](=O)[O-])cc1)N/N=C\c1ccc(O)cc1	·	3%	1	·	-16%	25%
C/C=C/COC(=O)c1[nH]c2c(c1C)C(=O)CC(c1ccc(N(C)C)cc1)C2 (stereo not drawn)	6%	?	-15	-15	89µM*	-12%
C#CCOCCOCCOCCNc1nc(N2CCN(C(=O)[C@H](CCCCN)n3cc([C@@H](N)[C@H](C)CC)nn3)CC2)nc(N2CCN(C(=O)[C@H](CCC(=O)O)n3cc([C@@H](N)CCSC)nn3)CC2)n1	0%	·	-5	-11	79µM*	16%
COc1cc(NC(C)CCCN)c2ncccc2c1 (stereo not drawn)	9%	56µM*	2	?	?	-6%
CCc1cccc(NC(=O)CNC(=O)N2CC(=O)Nc3ccccc32)c1	1%	-15%	6	2	-22%	20%
COc1ccc(COC(=O)N/N=C2/C[C@@H](O)[C@@H](O)[C@@H]3[C@@H]4C(=O)N(c5cccc(Oc6ccccc6)c5)C(=O)[C@H]4CC[C@H]23)cc1	11%[21 µM]	·	·	·	·	·
Cc1cc2nc(-c3ccc(OCc4ccccc4)cc3)cc(C(F)(F)F)n2n1	4%	18%[57.1 µM]	·	·	5%	51%
COc1ccc(CN(CC(=O)NC2CCCC2)C(=O)c2ccc(-c3ccccc3)[nH]2)cc1	8%	28µM*	?	0	?	-19%
COc1ccc2ccccc2c1CNCc1ccc(C)cc1	5%	?	0	1	22µM*	?
Cc1ccccc1Cn1c(SCc2ccc(C(=O)NCCc3ccccc3)cc2)nc2ccncc21	5%	-15%	·	·	-18%	40%
CCc1ccc2oc(C(=O)N(Cc3ccc(N(C)C)cc3)Cc3ccco3)c(C)c2c1	15%	8.9µM*	·	·	18µM*	?
CC(C)(C)c1nn(-c2ccccc2)c2[nH]c(=O)c(CNc3ccc4c(c3)OCCO4)cc12	12%	1.1µM*	?	3	40µM*	?
CCOC(=O)C1CCN(CC(O)COCc2ccc(Cl)cc2)CC1 (stereo not drawn)	2%	-5%	-2	·	11%	33%
CCCCn1c(-c2csc3ccccc23)n[nH]c1=S	6%	-2%	1	1	?	22%
COc1ccc(Cl)cc1NC(=O)c1c(C(=O)Nc2cccc(C)c2C)sc2nc(C)cc(=O)n12	5%	-3%	·	·	-6%	5%
CCOC(=O)N1CCc2c(sc3c2c(=O)n(-c2ccccc2)c(=O)n3CC(=O)Nc2ccc(OC)cc2OC)C1	-3%	0%	·	·	-8%	26%
CC(C)N1C(=O)/C(=C\c2nc3ccccc3c(=O)n2-c2ccccc2)c2ccccc21	11%	10µM*	?	24	35µM*	?
Cc1cccc(C(=O)Nc2nnc(-c3cccnc3)o2)c1	8%	50µM*	-27	-1	?	17%
SMILES	TDP1 inh	BAZ2B block	Six1-Eya2 blk	CtBP-E1A blk	JMJD2A Tudor inh	HP1b binding inh
COc1cc(OC)c(OC)cc1/C=N/N(C)c1ccccc1	13%	32µM*	-66*	?	45µM*	16µM*
COC(=O)c1cc(NC(=O)c2nccnc2C(=O)O)cc(C(=O)OC)c1	-4%	-39%	5	0	56µM*	31%
COc1ccc(C(=O)Nc2cccc(/C=C(\CCC(=O)O)c3nc4ccccc4s3)c2)cc1	·	79µM*	-7	-7	-29%[11.4 µM]	32µM*
CCSc1ncc(/C=N/Nc2ccc(Cl)cc2)n1C	13%	35µM*	-7	-11	56µM*	40µM*
CCc1nn2c(=O)cc(COc3ccc(/C=C(\C#N)C(=O)Nc4ccc(C)cc4)cc3)nc2s1	-1%	-2%	·	·	-14%	37%
CN(C)c1ccc(CN(C(=O)COc2ccccc2)C2CCS(=O)(=O)C2)cc1 (stereo not drawn)	0%	?	-14	0	-25%	-8%
CC1CCCN(C(=O)COC(=O)c2ccc3[nH]c4c(c3c2)CCCC4)C1 (stereo not drawn)	0%	50µM*	-23	-17	-9%	-5%
CCc1nnc(SCC(=O)Nc2ccc(Cl)cc2F)c2cc3occc3n12	3%	-38%	·	·	-15%	31%
CC(Sc1nc(=O)cc(N)n1CCc1ccccc1)C(=O)Nc1ccccc1C#N (stereo not drawn)	2%	-24%	·	·	-11%	33%
C=CC(=O)NC(C)(C)Cc1ccccc1	4%	6%	8	-2	-8%	22%
CC(C)OC(=O)c1ccc(NCc2cc(O)ccc2O)cc1	·	·	-24	8	4µM*	40µM*
CC(=O)NC(c1ccco1)c1cc(Cl)c2ccccc2c1O (stereo not drawn)	4%	-11%	·	·	-30%	14%
O=C1C=CC(=O)c2c(O)c(N3CCN(CCO)CC3)c(Cl)c(O)c21	·	·	?	-13	50µM*	?
O=C(NCCNC1CCC(c2ccccc2)CC1)c1ccc(F)cc1 (stereo not drawn)	0%	25µM*	6	-2	5.6µM*	?
CN(C)c1ccc(/C=C(/C(=O)c2ccc(Cl)cc2Cl)n2cncn2)cc1	0%	50µM*	-3	2	?	-11%
CO/N=C1/c2cc(OC)ccc2O[C@@H](c2cccc(OC)c2)[C@H]1O	6%[21 µM]	·	·	·	·	·
CC1CCCCN1C(=O)CNCc1ccc(F)cc1 (stereo not drawn)	·	79µM*	15	0	3.2µM*	?
NC(=S)N/N=C/c1c(O)ccc2ccccc12	10%	2.5µM*	-91*	·	56µM*	43%
C#CCOCCOCCOCCNc1nc(N2CCN(C(=O)Cn3cc(CC(C)O)nn3)CC2)nc(N2CCN(C(=O)[C@H](C)n3cc(CCCN=C(N)N)nn3)CC2)n1 (stereo partly drawn)	-7%	79µM*	5	8	45µM*	-10%
O=C(Nc1ccc2oc(-c3cccnc3)nc2c1)c1ccc2c(c1)OCCO2	3%	79µM*	-9	2	89µM*	-3%
COc1cc(NS(=O)(=O)c2ccc(N/C=C(\C=O)c3nc4ccccc4o3)cc2)nc(OC)n1	5%	79µM*	-27	-15	79µM*	6%
